The whole screen tested about 44,000 compounds, of which fewer than 10 were called active. Calls follow the shape of the dose curve; as a rule, active = well fitted activation curve with a large enough effect; inconclusive = small, poorly fitted or top-dose-only effect, or another doubt; inactive = no such curve, though single readings can be large or run the other way. The list is a sample of the results.
target: Beta-2 adrenergic receptor (Homo sapiens) (UniProt P07550); test: qHTS assay of beta-arrestin-biased ligands of beta2-adrenergic receptor: NCGC Sytravon Library Screen; details: HTLA Tango cells, beta-arrestin recruitment, luciferase luminescence, 18 h; series mostly up to 46.1 µM; activation: at the top concentration;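 also: 0% = DMSO and full agonism = EC100 isoproterenol or metaproterenol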
Sequence (P07550 whole entry, looked up): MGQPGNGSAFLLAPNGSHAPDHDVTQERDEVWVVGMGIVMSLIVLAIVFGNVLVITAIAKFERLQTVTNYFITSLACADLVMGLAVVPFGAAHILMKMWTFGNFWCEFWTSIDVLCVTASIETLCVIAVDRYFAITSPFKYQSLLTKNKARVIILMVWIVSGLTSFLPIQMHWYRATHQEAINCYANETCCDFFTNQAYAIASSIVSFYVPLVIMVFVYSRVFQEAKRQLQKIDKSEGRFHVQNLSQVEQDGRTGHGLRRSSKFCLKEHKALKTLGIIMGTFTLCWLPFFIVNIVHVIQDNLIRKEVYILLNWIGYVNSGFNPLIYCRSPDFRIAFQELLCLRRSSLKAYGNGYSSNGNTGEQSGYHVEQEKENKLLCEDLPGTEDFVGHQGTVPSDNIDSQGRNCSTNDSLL
Excerpt: The concept of biased agonism is an emerging concept of molecular pharmacology which proposes that seven transmembrane receptors (7TMRs) or G protein-coupled receptors (GPCRs), exist in multiple signaling conformations and complexes and that ligands (either agonists or antagonists) can induce signaling biased responses for distinct signal transduction cascades. […] Furthermore, accumulating evidence over the last decade has drawn attention to a novel function of beta-arrestins as signal transducers that scaffold various signaling molecules upon activation of 7TMRs. […] This beta-arrestin-biased signaling presumably leads to distinct physiological outcomes from those by G protein activation. Additionally, the active receptor conformations which prefer on this beta-arrestin signaling are likely different from those activating G protein signaling. […] The goal of this screening project will be to discover and optimize novel beta-arrestin-biased ligands for beta2-AR signaling. A luminescent cell-based assay for beta2-AR-mediated agonism, known as the Tango assay, has been validated in which ligand binding of a recombinant beta2-AR and subsequent recruitment of a recombinant beta-arrestin lead to the release of the transcriptional activator tTA, which upregulates transcription of a tTA-responsive luciferase gene. […] Compounds from the NCGC Sytravon Library collection were screened as a concentration-titration series that ranged from 46 microM to 0.6 nM. NIH Molecular Libraries Probe Production Network [MLPCN] NIH Chemical Genomics Center [NCGC] MLPCN Grant: Fast-track/HHSN271700800025C PI: Bryan Roth and Bob Lefkowitz
Tango cells were dispensed into white, solid, tissue-culture-treated 1536-well plates at 1500 cells/well in DMEM, containing 1% fetal bovine serum (FBS). Then, 23 nL of compounds or DMSO were delivered to each well using a pin tool. Plates were incubated at 37 degrees C, 5% CO2 for 18 hr. Then 2.5 uL luminescent substrate mix (in-house prepared: 150 mM Tris-Cl, pH 7.6, 3 mM MgCl2, 1% Triton X-100, 5 mM DTT, 0.5 mM CoA, 0.15 mM ATP, 0.44 mM D-luciferin, final concentrations) was added to each well. Plates were then incubated for 15 minutes at room temperature, and subsequently measured on a ViewLux plate reader for luminescent signal using a clear filter with a 10 second exposure and 2x binning. The %Activity was determined from the corrected luminescence values. […] Concentration-response curves were fitted to the signals arising from the resulting luminescence. The concentration-effect curves were then classified based on curve quality (r2), response magnitude and degree of measured activity, and compounds were subsequently categorized based on their curve class.

activation, inactive:
Cc1cc(C)cc(NS(=O)(=O)c2cc3c(cc2C)NC(=O)CO3)c1 -0.844%
Cc1[nH]c2ccccc2c1C(c1ccccc1)c1cccs1 (centres undefined) 0.001%
CCOC(=O)c1c(C)[nH]c(C)c1S(=O)(=O)N1CCC(C(=O)Nc2ccc(C)c(Cl)c2)CC1 -0.156%
Cc1csc2nc(COc3ccc(NC(=O)COc4ccccc4)cc3)cc(=O)n12 0.0821%
COc1ccc(OC)c(CNC(=O)c2c3c(nc4ccccc24)C(=O)N(C2CCCCC2)C3)c1 -0.621%
Cc1ccc(NC(=O)CN2C(=O)C(c3ccc(F)cc3)=NC23CCCCCC3)c(C)c1 -2.97%
CCOc1ccc(C(=O)Nc2ccc3nc4c(c(Nc5ccccc5OC)c3c2)CCCC4)cc1 1.06%
CCc1ccc(S(=O)(=O)c2nnn3c2nc(N2CCN(CC)CC2)c2sccc23)cc1 0.0012%
O=C(c1ccccc1F)N1CCC(c2nc3c(nnn3Cc3cccc(F)c3)c(=O)[nH]2)CC1 0.988%
Cc1cc(=O)c2cc(C(=O)Nc3cccc(C)c3C)ccc2[nH]1 -2.58%
O=C(Nc1nnc(S(=O)(=O)N2CCOCC2)s1)c1cccc(Br)c1 -0.507%
COc1cccc(-c2nnc(SCC(=O)N3CCC(C)CC3)o2)c1 0.664%
COc1ccc2c(C)c(CCC(=O)NCc3ccc(OC)c(OC)c3)c(=O)oc2c1 1.22%
O=C(Cn1cc(SCc2cccc(Cl)c2)c2ccccc21)N1CCCCC1 -0.201%
COc1ccc(-c2cn3c(n2)sc2cc(C(=O)Nc4ccccc4F)ccc23)cc1 0.202%
COc1cc(OC)c(OC)cc1/C=C/c1nc2ccccc2c(=O)n1-c1ccc(Br)c(C)c1 1.95%
CCOC(=O)c1c(S(=O)(=O)N2CCCC(C(=O)NCc3ccc(F)cc3)C2)c(C)n(CC)c1C (centres undefined) -1.48%
COc1ccc(CCNC(=O)CCCCn2c(=O)c3ccccc3n(Cc3ccccc3C)c2=O)cc1OC 8.59%
CCOc1ccc(S(=O)(=O)c2cn(Cc3ccccc3)c3ccc(OCC)cc3c2=O)cc1 0.937%
COc1ccc(NC(=O)CSc2nccn2C2CCCC2)cc1OC -2.77%
Cc1ccc(-c2cnc(C3CC3)o2)cc1S(=O)(=O)Nc1cccc(C)c1C 0.723%
COc1ccc(S(=O)(=O)NCC(c2ccco2)N2CCOCC2)cc1 (centres undefined) -2.12%
CCOC(=O)c1c(NC(C)=O)c2c3c(sc2n1Cc1c(C)cc(C)cc1C)CCCC3 -0.225%
COc1ccc(-c2[nH]c3c(c2-c2c(-n4cccc4)n(C)c(=O)n(C)c2=O)c(=O)n(C)c(=O)n3C)cc1 -2.25%
CC(C)c1ccc(NC(=O)Cn2nnc(C(=O)NCCc3ccccc3)c2N)cc1 -0.0029%
CCn1c(=O)cc(OCC(=O)Nc2cc(Cl)c(OC)cc2OC)c2ccccc21 1.08%
CCc1ccc(NC(=O)Cn2c(=O)n(CCC(=O)NCc3ccc4c(c3)OCO4)c(=O)c3ccccc32)cc1 1.01%
Cc1cc(C)cc(NC(=O)CSc2nc3nccnc3c(=O)n2CCc2c[nH]c3ccccc23)c1 -0.453%
Cc1c(NC(=O)Cc2ccccc2)cccc1-c1nc2cccnc2s1 -2.39%
COc1ccc(S(=O)(=O)NCC(c2ccc(N(C)C)cc2)N2CCCC2)cc1 (centres undefined) 1.28%
COc1ccc(N2CCN(S(=O)(=O)CCNC(=O)C(c3ccccc3)c3ccccc3)CC2)cc1 0.864%
N#C/C(=C\c1cccc(F)c1)c1nc(-c2cc3c(ccc4ccccc43)oc2=O)cs1 -0.271%
CCn1c2ccccc2c2nnc(N3CCN(c4cc(C)ccc4C)CC3)nc21 -0.208%
CCOc1ccc(OCC)c(NC(=O)c2c(C)nn(-c3ccccc3)c2-n2cccc2)c1 -4.02%
CCOc1ccc(CNC(=O)c2cc(=O)[nH]c3ccc(S(=O)(=O)N4CCCCC4)cc23)cc1 -0.314%
O=C(CC(NCc1cccnc1)C(=O)O)Nc1ccc(O)cc1 (centres undefined) 0.126%
CCc1nc2onc(C)c2c(=O)n1CC(=O)O -1.3%
CCCCc1nn2c(=O)cc(COC(=O)c3cccc(NC(=O)COc4ccccc4)c3)nc2s1 0.38%
COc1ccccc1C(=O)OCc1cc(=O)n2nc(-c3cccs3)sc2n1 -0.913%
CCOc1ccccc1CNC(=O)Nc1cn(CC(C)C)c(=O)c2ccccc12 0.473%
CC(=O)Nc1cc(C(=O)NCc2ccc(F)cc2Cl)ccc1Sc1ccc(Cl)cc1 0.0643%
O=S(=O)(c1ccc(Cl)cc1)c1nnn2c1nc(NC1CCCC1)c1sccc12 3.34%
CC(C)(C)c1ccc(C(=O)NCC(c2ccco2)S(=O)(=O)c2ccc(F)cc2)cc1 (centres undefined) -0.628%
COc1ccc(CCNc2nc(-c3ccc(Cl)cc3)cc(C(F)(F)F)n2)cc1OC 0.359%
CCOc1ccc(Nc2ncnc3scc(-c4ccc(OC)cc4)c23)cc1 0.966%
Cc1cccc(NC(=O)CSc2nnc(CNC(=O)c3cccc(C)c3)n2-c2ccccc2)c1 0.652%
Cc1c(C(=O)NCc2ccccc2Br)oc2ccc3c(c12)C(=O)CC(C)(C)O3 0.769%
O=c1c(NCc2cccs2)nccn1-c1ccccc1 -0.476%
COc1ccccc1Nc1c2c(nc3ccc(NC(=O)/C=C/c4cc(OC)c(OC)c(OC)c4)cc13)CCCC2 -0.0014%
CC(=O)N1CCc2cc(Br)cc(S(=O)(=O)CCC(=O)NCCc3ccc(Cl)cc3)c21 -1.89%
Cc1ccccc1CNC(=O)C1CCCN(S(=O)(=O)N(C)c2ccc(F)cc2)C1 (centres undefined) -0.584%
CCOc1cccc(CNC(=O)c2ccc(N3CCCC3)c(NC(=O)Nc3ccccc3CC)c2)c1 0.0293%
Cc1ccc(CN2CCC(CNC(=O)c3cnn(-c4ccccc4Cl)c3C3CCN(C(=O)OC(C)(C)C)CC3)CC2)cc1 -0.282%
COc1cc(OC)c(NC(=O)Cc2ccc(-n3c(C)nc4cccnc43)cc2)cc1Cl 0.0247%
COc1ccc2c(c1)c(N1CCCC1=O)c(C(=O)Nc1ccc(OC)c(Cl)c1)n2C 1.84%
O=C(CC1N=C2c3ccccc3N=C(SCc3ccc(F)cc3)N2C1=O)NCc1cccs1 (centres undefined) 10.6%
CCOc1ccc(C(=O)c2cn(Cc3ccc(F)cc3)c3ccc(F)cc3c2=O)cc1 -0.931%
COc1ccccc1CNC(=O)CCn1c(=O)c2ccccc2n(CC(=O)Nc2ccc(Br)cc2F)c1=O -1.31%
CCOc1ccc(N(CC)S(=O)(=O)N2CCCC(C(=O)NCc3ccc(Cl)cc3)C2)cc1 (centres undefined) 2.98%
COC(=O)c1cc(S(=O)(=O)N2CCN(c3cc(Cl)ccc3C)CC2)c[nH]1 0.398%
Cc1ccc(Cl)cc1NC(=O)CSc1nc2ccccc2nc1Cc1ccccc1 -0.671%
COC(=O)c1ccc2c(c1)N(CC(=O)Nc1ccc(C)c(C)c1)C(=O)c1ccccc1S2 0.0004%
CCc1ccccc1NC(=O)CSc1nnc(-c2ccccc2)c(-c2ccccc2)n1 0.425%
COc1ccc(-c2c(C)c3ccc(O)c(CN4CCN(C)CC4)c3oc2=O)cc1OC 0.151%
CCOC(=O)c1ccc2c(c1)N(Cc1cccc(OC)c1)C(=O)c1ccccc1S2(=O)=O -1.14%
CCN(Cc1ccccc1)Cc1c(O)ccc2c(=O)c(-c3ccc(Cl)cc3Cl)coc12 0.878%
COC(=O)c1ccc(Cn2c(SCC(=O)N(C)c3ccccc3)nc3ccccc32)cc1 0.519%
Cc1ccc(CNC(=O)CCNS(=O)(=O)c2ccc3c(c2)oc(=O)n3C)cc1 0.362%
CSc1ccc(CCNC(=O)c2cc(C)nc3c2c(C)nn3-c2cccc(F)c2)cc1 1.93%
COc1cc(NC(=O)c2cc3ccc4cccnc4c3[nH]2)cc(OC)c1OC 1.03%
CCCCCn1c(=O)[nH]c2cc(C(=O)Nc3ccc(F)cc3)ccc2c1=O 0.0091%
Cc1ccc(NC(=O)Nc2sc3nc4n(c(=O)c3c2C)CCC(C)CC4)c(Cl)c1 (centres undefined) 0.293%
Cc1ccc(-n2ncc(C(=O)N(C)Cc3ccccc3)c2-n2cccc2)cc1 -1.39%
COc1ccccc1NC(=O)C1=C(C)Nc2ncnn2C1c1sccc1C (centres undefined) -0.49%
Cc1ccc(CNC(=O)CCC(=O)N2CC(C)Sc3ccccc32)cc1 (centres undefined) -0.354%
COc1ccccc1N1CCN(CCCNC(=O)c2cnn(-c3ccccc3Cl)c2C2CCN(C(=O)OC(C)(C)C)CC2)CC1 0.105%
Cc1ccc(Cl)cc1NC(=O)C(C)n1nnc2sc(-c3ccccc3)cc2c1=O (centres undefined) -0.567%
Cc1ccc(Cl)cc1NC(=O)Cc1ccc(-n2c(C)nc3cccnc32)cc1 1.55%
Cc1cc2c(cc3c(SCc4nc(-c5ccccc5)oc4C)nnc(C)n32)o1 -0.472%
Cc1ccc(-c2nn3c(=O)cc(CN4CCN(C(=O)Nc5cccc(C(F)(F)F)c5)CC4)nc3s2)cc1 -0.373%
Cc1ccccc1NC(=O)Cn1c(=O)n(CCc2ccccc2)c(=O)c2ccccc21 -2.33%
CCCn1c2ccccc2c2cnn(CC(=O)N(CC)c3cc(C)ccc3C)c(=O)c21 0.931%
O=C(COc1ccc(Cl)cc1)Nc1ccccc1OCc1cc(=O)n2ccccc2n1 -0.53%
CCc1ccccc1NC(=O)CCOc1ccccc1 -1.06%
CCC(C(=O)Nc1cc(OC)ccc1OC)n1c(=O)c(C(F)(F)F)nc2ccccc21 (centres undefined) 0.639%
Cc1ccc(CN2COc3cc(C)c4c(oc(=O)c5ccccc54)c3C2)cc1 0.158%
COc1ccc(OC)c(-c2csc(-c3c(N)c(C(=O)c4ccccc4)n4ccccc34)n2)c1 -3.81%
COc1ccc(CNC(=O)c2ccc3c(c2)nc2n3CCOC2)c(OC)c1 1.39%
CCOC(=O)c1scc(-c2ccc(C)cc2)c1S(=O)(=O)Nc1cc(C)ccc1C -0.489%
CCN(CCCNC(=O)c1ccc(Sc2ccc(C)cc2)c(NC(C)=O)c1)c1cccc(C)c1 0.426%
CCOc1cccc(NC(=O)c2ccc(F)c(S(=O)(=O)N(CC)c3cccc(C)c3)c2)c1 0.916%
COc1ccc(C(=O)c2oc3ccccc3c2NC(=O)COc2cccc(C)c2)cc1 -1.04%
Cc1ccccc1OCc1ccc(-c2nc(C#N)c(N3CCCCC3)o2)o1 -3.83%
CCCCc1nn2c(=O)cc(COC(=O)c3ccc(NC(=O)c4ccccc4C)cc3)nc2s1 0.536%
